Experimental data reported in PubChem BioAssay (NCATS).
Records with an inconclusive call do not appear. Calls of active or inactive are those of the source. Unless noted, calls come from the whole dose curve; as a rule, active = well fitted curve in the direction sought with a large enough effect; inconclusive = small, poorly fitted or top-dose-only effect, or another doubt; inactive = no such curve, though single readings can be large; an effect the other way counts as inactive or inconclusive.

Columns and labels:
[1] = Cell Viability - BJ (AID 421; calls by dose curve;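 note: potency is the fitted concentration of half-maximal effect; cells exposed to compound for 40 hours at 37 °C before readout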); settings: BJ fibroblast viability, qHTS
Method in brief: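 Normal human BJ foreskin fibroblasts, 1500/well in complete medium, treated 40 hr at 37 °C. Cellular ATP by CellTiter-Glo luminescence; normalized to DMSO and 100 uM tamoxifen, AC50 from Hill fit.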

[2] = Cell Viability - Jurkat (AID 426;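 active = dose-dependent loss of cell ATP signal giving a full or clear fitted curve, ranked by lower potency value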; note: potency is the fitted concentration of half-maximal effect); settings: qHTS
Method in brief: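 Cells of the human T-cell leukemia line Jurkat (E6-1) are seeded at 5000 per well, treated with compound across a concentration range for 40 hours at 37 °C, then lysed with CellTiter-Glo; luminescence reports ATP.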

[3] = Cell Viability - Hek293 (AID 427;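 active = compounds whose dose-response curve shows a full or clear partial loss of cell viability, called from curve shape rather than a numeric limit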;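 note: potency is the fitted concentration of half-maximal effect; cells exposed to compound for 40 hours at 37 °C before reading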); settings: qHTS
Method in brief: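 HEK293 cells in complete medium were exposed to compound for 40 hr at 37 °C, then cellular ATP was read by CellTiter-Glo luminescence. Data were normalized to DMSO (basal) and 100 uM tamoxifen (100% inhibition), and AC50 came from Hill fits.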

[4] = Cell Viability - HepG2 (AID 433; calls by dose curve;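 note: potency is the fitted concentration of half-maximal effect; potency for ATP loss meaning cytotoxicity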); settings: qHTS
Method in brief: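 HepG2 hepatocellular carcinoma cells (1500/well) were treated with compounds for 40 h at 37 °C in complete medium; intracellular ATP was read by CellTiter-Glo luminescence. Data were normalized to DMSO and 100 uM tamoxifen, and AC50 came from Hill fits.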

[5] = Cell Viability - MRC5 (AID 434; calls by dose curve;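 note: potency is the fitted concentration of half-maximal effect; potency reflects cytotoxicity seen as loss of intracellular ATP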); settings: MRC5 lung fibroblast viability, qHTS
Method in brief: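 AC50 values come from Hill-equation fits of intracellular ATP loss, measured by CellTiter-Glo luminescence. Normal lung fibroblasts (MRC5) had 40 hr compound treatment at 37 C, normalized between DMSO and 100 uM tamoxifen.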

[6] = Cell Viability - SK-N-SH (AID 435; calls by dose curve;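 note: potency is the fitted concentration of half-maximal effect; compound exposure lasted 40 h at 37 °C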); settings: SK-N-SH neuroblastoma cell viability qHTS
Method in brief: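 SK-N-SH human neuroblastoma cells (1500/well) were exposed to compounds in complete medium for 40 h at 37 °C, and intracellular ATP was then measured by CellTiter-Glo luminescence. AC50 was taken from Hill fits, normalized to DMSO and 100 uM tamoxifen.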

[7] = target: Mitogen-activated protein kinase 10 (Mus musculus) (UniProt Q61831); assay: JNK3 AlphaScreen Assay (AID 530; active = well fitted curve in either direction with a large enough effect, not every such curve was filed as active;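 note: kinase came from lysate of stimulated human HepG2 cells; signal reports phosphorylation of biotinylated GST-cJun 1-79 at Ser73 with 10 µM ATP; % is set by controls: 0 for no effect and ±100 for the full control effect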); settings: JNK3 lysate, c-Jun phosphorylation; series mostly up to 57.1 µM
Method in brief: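 qHTS titrations with 15 min compound pre-incubation before adding ATP (10 uM final). Read-out: AlphaScreen of Ser73-phosphorylated biotin-GST-cJun using HepG2 lysate JNK3 activated by IL-1β and TNFα.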

[8] = Cell Viability - NIH 3T3 (AID 541); settings: NIH 3T3 cell viability, qHTS; activity change, negative = cytotoxicity: at 92.2 µM (top of the series);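 note: plate controls were DMSO alone for no effect and tamoxifen positive control for full effect; nearly all actives have a fitted effect of over 25% in size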
Method in brief: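 Cells seeded at 1000/well, rested 5 hr at 37 °C, then dosed and incubated 40 hr at 37 °C. CellTiter-Glo added, 20 min room temperature, luminescence read. AC50 by Hill fit.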

[9] = Cell Viability - H-4-II-E (AID 543); settings: H-4-II-E rat hepatoma viability; series mostly up to 92.2 µM; note: % is set by controls: 0 for no effect and ±100 for the full control effect; nearly all actives have a fitted effect of over 35% in size
Method in brief: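 Cells seeded at 1500 per well and rested 5 hr; compounds added; 40 hr incubation at 37 °C; CellTiter-Glo added, 20 min at room temperature; luminescence read. Hill-equation fits gave AC50.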

[10] = Cell Viability - SH-SY5Y (AID 544); settings: SH-SY5Y neuroblastoma cell viability; viability change, negative = cytotoxic: at 92.2 µM (top of the series); note: nearly all actives have a fitted effect of over 55% in size
Method in brief: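 Cells were plated at 1500 per well and allowed 5 hr at 37 °C. Compounds were added across a concentration range and incubated 40 hr at 37 °C. CellTiter-Glo was added for 20 min at room temperature before luminescence reading.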

[11] = Cell Viability - Renal Proximal Tubule (AID 545); settings: renal proximal tubule cells viability, primary cells of rat origin; series mostly up to 91.7 µM; note: nearly all actives have a fitted effect of over 40% in size
Method in brief: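 Primary rat renal proximal tubule cells (1000/well) were treated with compounds for 40 hr at 37 °C in complete medium. Intracellular ATP was measured by CellTiter-Glo luminescence, and AC50 values came from Hill-equation fits of concentration-response data.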

[12] = Cell Viability - Mesenchymal (AID 546); settings: mesenchymal cells viability, qHTS; series mostly up to 91.7 µM;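 note: cells exposed to compound for 40 hours before reading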
Method in brief: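 CellTiter-Glo luminescence (intracellular ATP, 20 min room temperature) after 40 hr compound exposure at 37 °C of 1000 glomerulus-derived human kidney mesenchymal cells/well; AC50 values obtained by fitting qHTS concentration-response data to the Hill equation.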

[13] = Cellular Toxicity (caspase-3) HepG2 (AID 654); settings: HepG2 caspase-3 activation, luminescence; series mostly up to 92.2 µM;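 note: cells exposed to compound for 16 hours before reading; 0% = DMSO alone and 100% = caspase signal from 100 µM tamoxifen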
Method in brief: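 Caspase 3/7 activation in HepG2 is measured as rising luminescence after a 16 hr treatment at 37 °C. Values are scaled between DMSO basal and 100 uM tamoxifen, and AC50 is fitted with the Hill equation.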

[14] = Cellular Toxicity (caspase-3) Jurkat (AID 655); settings: Jurkat caspase-3 activation, luminescence; caspase-3 activation: at 92.2 µM (top of the series), DMSO = 0%, tamoxifen = 100%;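 note: cells exposed to compound for 16 h at 37 °C before reading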
Method in brief: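 Jurkat cells (5000/well) in complete medium were treated with compounds for 16 hr at 37 °C, then Caspase-Glo 3/7 luminescence was read after 20 min at room temperature. Data normalized to DMSO (basal) and 100 uM tamoxifen (100%); AC50 from Hill fit.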

[15] = Cellular Toxicity (caspase-3) HUV-EC-C (AID 656); settings: HUV-EC-C cells, caspase-3 activation (apoptosis), vehicle = 0, 100 µM tamoxifen = 100%; series mostly up to 92.2 µM
Method in brief: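 HUV-EC-C endothelial cells, 1000/well, were pre-incubated 5 hr at 37°C, then exposed to compounds for 16 hr at 37°C. Caspase-Glo 3/7 luminescence was read after 20 min at room temperature. AC50 came from Hill fits, normalized to DMSO and 100 uM tamoxifen.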

[16] = Cellular Toxicity (caspase-3) SHSY5Y (AID 657); settings: SH-SY5Y caspase-3 activation, DMSO zero, 10 µM staurosporine = 100%; series mostly up to 91.7 µM
Method in brief: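 SH-SY5Y human neuroblastoma cells (1500/well) were treated with compounds for 16 h at 37 °C, then Caspase-Glo 3/7 luminescence was read after 1 h at room temperature. Data normalized to DMSO and 10 uM staurosporine; AC50 from Hill fits.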

[17] = Cellular Toxicity (caspase-3) BJ (AID 658); settings: BJ fibroblasts, luminescence, normalized: DMSO 0%, staurosporine 100%; series mostly up to 91.7 µM
Method in brief: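 Caspase-Glo 3/7 luminescence, read 1 hr after reagent at room temperature, in normal BJ fibroblasts exposed 16 hours at 37 °C. AC50 values from Hill-equation concentration-response, scaled between DMSO basal and 10 uM staurosporine as 100%.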

[18] = Cellular Toxicity (caspase-3) MRC-5 (AID 659); settings: MRC-5 cells, luminescence, normalized: DMSO 0%, 10 µM staurosporine 100%; series mostly up to 91.7 µM
Method in brief: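 Luminescent Caspase-Glo 3/7 read-out (1 h, room temperature) after a 16 h, 37 °C compound exposure of MRC-5 lung fibroblasts at 1500 cells/well. Concentration-response AC50 from Hill equation; 0% DMSO, 100% 10 uM staurosporine.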

[19] = Cell Viability - N2a (AID 540); settings: N2a mouse neuroblastoma cell viability; activity change, negative = cytotoxicity: at 92.2 µM (top of the series);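 note: plate controls were DMSO alone for no effect and tamoxifen control for full effect; nearly all actives have a fitted effect of over 45% in size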
Method in brief: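 Cytotoxicity was scored as loss of cellular ATP in N2a cells, a mouse neuroblastoma line. Compounds are applied in a qHTS concentration series for 40 hr at 37 °C.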

[20] = Cell Viability - HUV-EC-C (AID 542); settings: HUV-EC-C endothelial cell viability, qHTS; series mostly up to 92.2 µM; note: % is set by controls: 0 for no effect and ±100 for the full control effect; nearly all actives have a fitted effect of over 35% in size
Method in brief: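 Cells were seeded at 1000 per well and incubated 5 hr at 37 °C before compound addition. After 40 hr at 37 °C, CellTiter-Glo reagent was added for 20 min and luminescence read. AC50 values came from Hill-equation modelling.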

O=[N+]([O-])c1ccc(Cl)cc1Cl
inactive: Potency [1] > 92 µM | Potency [2] > 92 µM | Potency [3] > 92 µM | Potency [4] > 92 µM | Potency [5] > 92 µM | Potency [6] > 92 µM | outcome [7] | Potency [8] | Potency [9] | Potency [10] | Potency [11] | Potency [12] | Potency [13] | caspase-3 activation [14] 1.63% | outcome [15] | outcome [16] | outcome [17] | outcome [18]

CCC(O)C(C)(C)C (stereo not given)
inactive: Potency [1] > 92 µM | Potency [2] > 92 µM | Potency [3] > 92 µM | Potency [4] > 92 µM | Potency [5] > 92 µM | outcome [7] | activity change, negative = cytotoxicity [19] 5.57% | Potency [8] | Potency [20] | Potency [9] | Potency [10] | Potency [11] | Potency [12] | Potency [13] | caspase-3 activation [14] 2.09% | outcome [15] | outcome [16] | outcome [17] | outcome [18]

COc1cccc(N)c1
inactive: Potency [1] > 92 µM | Potency [2] > 92 µM | Potency [3] > 92 µM | Potency [4] > 92 µM | Potency [5] > 92 µM | Potency [6] > 92 µM | outcome [7] | Potency [8] | Potency [20] | Potency [9] | Potency [10] | Potency [11] | Potency [12] | caspase-3 activation [14] 2.35% | outcome [15] | outcome [16] | outcome [17] | outcome [18]

Cc1cccc(Br)c1
inactive: Potency [1] > 92 µM | Potency [2] > 92 µM | Potency [3] > 92 µM | Potency [4] > 92 µM | Potency [5] > 92 µM | outcome [7] | activity change, negative = cytotoxicity [19] -13.7% | Potency [8] | Potency [20] | Potency [9] | Potency [10] | Potency [11] | Potency [12] | Potency [13] | caspase-3 activation [14] -1.22% | outcome [15] | outcome [16] | outcome [17] | outcome [18]

Nc1ccccc1[N+](=O)[O-]
inactive: Potency [1] > 92 µM | Potency [2] > 92 µM | Potency [3] > 92 µM | Potency [4] > 92 µM | Potency [5] > 92 µM | Potency [6] > 92 µM | outcome [7] | Potency [8] | Potency [20] | Potency [9] | Potency [10] | Potency [11] | Potency [12] | Potency [13] | caspase-3 activation [14] -0.598% | outcome [15] | outcome [16] | outcome [17] | outcome [18]

CNc1ccc([N+](=O)[O-])cc1
inactive: Potency [1] > 92 µM | Potency [2] > 92 µM | Potency [3] > 92 µM | Potency [4] > 92 µM | Potency [5] > 92 µM | Potency [6] > 92 µM | outcome [7] | activity change, negative = cytotoxicity [19] -12.7% | Potency [20] | Potency [9] | Potency [10] | Potency [11] | Potency [12] | Potency [13] | caspase-3 activation [14] -0.0856% | outcome [15] | outcome [16] | outcome [17] | outcome [18]

Nc1cccc(N)c1
inactive: Potency [1] > 92 µM | Potency [2] > 92 µM | Potency [3] > 92 µM | Potency [4] > 92 µM | Potency [5] > 92 µM | Potency [6] > 92 µM | outcome [7] | Potency [8] | Potency [9] | Potency [10] | Potency [11] | Potency [12] | Potency [13] | caspase-3 activation [14] 0.427% | outcome [15] | outcome [16] | outcome [17] | outcome [18]

O=Cc1ccc(C(=O)O)cc1
inactive: Potency [1] > 92 µM | Potency [2] > 92 µM | Potency [3] > 92 µM | Potency [4] > 92 µM | Potency [5] > 92 µM | outcome [7] | activity change, negative = cytotoxicity [19] -12.7% | Potency [8] | Potency [20] | Potency [9] | Potency [10] | Potency [11] | Potency [12] | Potency [13] | caspase-3 activation [14] 0.522% | outcome [15] | outcome [16] | outcome [18]

CCCCCCC(=O)O
inactive: Potency [1] > 92 µM | Potency [2] > 92 µM | Potency [3] > 92 µM | Potency [4] > 92 µM | Potency [6] > 92 µM | outcome [7] | activity change, negative = cytotoxicity [19] -3.74% | Potency [8] | Potency [20] | Potency [9] | Potency [10] | Potency [11] | Potency [12] | Potency [13] | caspase-3 activation [14] 0.927% | outcome [15] | outcome [18]

CCC(C)(C)C
inactive: Potency [1] > 92 µM | Potency [2] > 92 µM | Potency [3] > 92 µM | Potency [4] > 92 µM | Potency [5] > 92 µM | outcome [7] | activity change, negative = cytotoxicity [19] -21.6% | Potency [8] | Potency [20] | Potency [9] | Potency [10] | Potency [11] | Potency [13] | caspase-3 activation [14] -0.787% | outcome [15] | outcome [16] | outcome [17] | outcome [18]

CCC(=O)/C=C/C1C(C)=CCCC1(C)C (stereo not given)
inactive: Potency [1] > 92 µM | Potency [2] > 92 µM | Potency [3] > 92 µM | Potency [4] > 92 µM | Potency [6] > 92 µM | outcome [7] | activity change, negative = cytotoxicity [19] -6.46% | Potency [8] | Potency [20] | Potency [9] | Potency [10] | Potency [11] | Potency [12] | Potency [13] | caspase-3 activation [14] 2.94% | outcome [15] | outcome [16] | outcome [17] | outcome [18]

NC(=S)NNC(N)=S
inactive: Potency [1] > 92 µM | Potency [2] > 92 µM | Potency [3] > 92 µM | Potency [4] > 92 µM | Potency [5] > 92 µM | outcome [7] | activity change, negative = cytotoxicity [19] 4.33% | Potency [8] | Potency [9] | Potency [10] | Potency [11] | Potency [12] | Potency [13] | caspase-3 activation [14] 0.7% | outcome [15] | outcome [16] | outcome [17] | outcome [18]
